{"source": "PubChem BioAssay AID588473", "about": "(Sanford-Burnham Center for Chemical Genomics, 2011)", "note": "Screen size: about 350,000 compounds; about 1,600 (0.46%) were called active. The full list was thinned out, with actives kept by preference. Values without a mark were called inactive.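 The calls were made as follows: active = activation of at least 50%, plus an integration ratio under a set limit after plate pattern correction; inactive = the rest.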", "data": [{"tested_on": "CRF-binding protein / CRF receptor 2 complex (human)", "experiment": "agonists of CRF-BP/CRF-R2 complex, primary screen, cell-based, HEK293, calcium dye fluorescence, uHTS (AID 588473);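 also: plate controls were neutral control wells without compound for no effect and CRF at EC100 for full effect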", "conditions": "calcium dye fluorescence (FLIPR), at 13.2 µM, stronger effect = higher value, percent of saturating CRF peptide response", "values": [{"smiles": "COc1cc(C)ccc1OCC(=O)OCC(=O)c1ccc[nH]1", "activation": "2.06%"}, {"smiles": "CCOc1ccccc1N1CN(Cc2ccccc2)CNC1=S", "activation": "-0.43%"}, {"smiles": "COc1ccc(N(CC(=O)N2CCCCCC2)S(=O)(=O)c2ccccc2)cc1", "activation": "0.06%"}, {"smiles": "N#C/C=C(/c1ccc(F)cc1)N1CCOCC1", "activation": "-1.81%"}, {"smiles": "COc1ccc(N2CCN(C(CNS(=O)(=O)c3ccc(C)cc3)c3ccccc3)CC2)cc1", "note": "(stereo not given)", "activation": "-2.07%"}, {"smiles": "C=CCC1=C/C(=C\\c2c(N)n3nc(CC(=O)N4CCOCC4)sc3nc2=O)C=C(OC)C1=O", "activation": "83.2% (active)"}, {"smiles": "CCOc1ccc2nc(N3CCCN(C(=O)Nc4ccccc4C)CC3)c(C#N)cc2c1", "activation": "53.4% (active)"}, {"smiles": "CCOC(=O)[C@H]1[C@H]2COc3ccccc3[C@@H]2N2C(=O)CN(Cc3ccccc3)C(=O)[C@@]12C", "activation": "-0.27%"}, {"smiles": "COc1ccc(S(=O)(=O)/N=C2\\C=C(NS(=O)(=O)c3ccccc3)C(=O)c3ccccc32)cc1", "activation": "-1.4%"}, {"smiles": "O=C(Nc1cccc(F)c1)c1coc(=O)c(Br)c1", "activation": "67% (active)"}, {"smiles": "COc1cccc(-c2nnc(NC(=O)c3ccc(S(=O)(=O)N(CC(C)C)CC(C)C)cc3)o2)c1", "activation": "98.1% (active)"}, {"smiles": "COCCCNC(=O)[C@H]1N2C(=O)c3ccccc3C2SC1(C)C", "note": "(stereo not given in full)", "activation": "53.6% (active)"}, {"smiles": "COc1ccc2c(c1)C(=O)CC(c1ccccc1)O2", "note": "(stereo not given)", "activation": "-2.49%"}, {"smiles": "O=C(Nc1ccccc1)c1ccccc1NC(=O)C(F)(F)F", "activation": "55.4% (active)"}, {"smiles": "Cc1c(NC(=O)c2coc(=O)c(Br)c2)c(=O)n(-c2ccccc2)n1C", "activation": "-1.21%"}, {"smiles": "CCO[C@H]1OC(C(=O)N2CCN(Cc3ccccc3)CC2)=C[C@@H](c2cn(C(C)=O)c3ccccc23)[C@@H]1CCCO", "activation": "-0.99%"}, {"smiles": "CCC1SC(CC)C(=O)N(CC(=O)NC2CCCCC2)C1=O", "note": "(stereo not given)", "activation": "-0.56%"}, {"smiles": "CC(C)(C)C1CCc2c(sc3nc(SCC(N)=O)nc(N)c23)C1", "note": "(stereo not given)", "activation": "0.65%"}, {"smiles": "Cc1ccc(C(=O)N/N=C/c2sc(=O)n(Cc3cccc(C(=O)O)c3)c2Cl)cc1", "activation": "1.16%"}, {"smiles": "CCOC(=O)N1CCN(C(=O)c2nn(-c3ccc(C)cc3)c(=O)c3c2c2ccccc2n3C)CC1", "activation": "3.98%"}, {"smiles": "CC(C(=O)O)N1C(=O)c2cccc3cccc1c23", "note": "(stereo not given)", "activation": "-0.43%"}, {"smiles": "O=C1NC(Nc2nc3ccccc3s2)(C(F)(F)F)C(=O)N1C1CCCCC1", "note": "(stereo not given)", "activation": "-0.92%"}, {"smiles": "O=S(=O)(N/N=C\\c1cccn1-c1ccccc1)c1ccc2ccccc2c1", "activation": "-1.5%"}, {"smiles": "CC(OC(=O)CCCOc1ccccc1)C(=O)Nc1ccc(Cl)cn1", "note": "(stereo not given)", "activation": "-1.67%"}, {"smiles": "COc1ccc(/C=C(\\C#N)C(=O)OCC(=O)N(C)C2CCS(=O)(=O)C2)cc1", "note": "(stereo not given)", "activation": "-0.47%"}, {"smiles": "COc1ccc(OCCCn2cccc2/C=C2/C(=N)N3OC(C)=CC3=NC2=O)cc1", "activation": "4.44%"}, {"smiles": "CCN(CC)c1ccc(C(=O)N/N=C(\\C)c2cccc(OC)c2)cc1", "activation": "0.09%"}, {"smiles": "O=c1oc2ccccc2c(=O)c2ccccc12", "activation": "0%"}, {"smiles": "O=C(Nc1cccc(Cl)c1)Nc1ccccc1NS(=O)(=O)c1cccs1", "activation": "38.9%"}, {"smiles": "CCOC(=O)NC(=O)C(=CNc1cccc(OC)c1)C(=O)NC(=O)OCC", "activation": "2.88%"}, {"smiles": "CCN=c1sc(C(=O)Nc2ccccc2)c(C)n1CC", "activation": "-2.99%"}, {"smiles": "CC1(C)SC2c3ccccc3C(=O)N2[C@@H]1C(=O)NCc1ccco1", "note": "(stereo not given in full)", "activation": "-0.83%"}, {"smiles": "CC(Nc1ccc([N+](=O)[O-])cc1[N+](=O)[O-])c1ccccc1", "note": "(stereo not given)", "activation": "-3.71%"}, {"smiles": "O=C(Nc1ccc2c(c1)OCCO2)C1CCCC1", "activation": "-0.49%"}, {"smiles": "CCCCN1CCNC1=S", "activation": "-0.03%"}, {"smiles": "Cc1cccc(NC(=O)CCN2CC(C)CC(C)C2)c1", "note": "(stereo not given)", "activation": "-0.13%"}, {"smiles": "NS(=O)(=O)c1ccc(CNC(=S)NC(=O)c2ccco2)cc1", "activation": "-6.68%"}, {"smiles": "COC(=O)C1(O)CC(C(C)C)=NN1C(=O)c1ccc(Cl)cc1", "note": "(stereo not given)", "activation": "0.23%"}, {"smiles": "O=C(/C=C/c1ccc(N2CCOCC2)cc1)c1ccccc1", "activation": "89.1% (active)"}, {"smiles": "COc1ccc(C)cc1NC(=O)CSc1nnc(CC(=O)Nc2ccccc2F)n1C", "activation": "3.27%"}, {"smiles": "CC(C(=O)N1CCN(c2ccccc2F)CC1)c1ccc([N+](=O)[O-])cc1", "note": "(stereo not given)", "activation": "-0.08%"}, {"smiles": "CN(Cc1cc2cc(F)ccc2[nH]1)Cc1nc(-c2cnccn2)no1", "activation": "-0.56%"}, {"smiles": "CC(C)[C@H](NC(=O)N1c2ccccc2NC(=O)[C@@H]1C(C)C)C(=O)N[C@H](C(=O)O)c1ccccc1", "activation": "0.51%"}, {"smiles": "COc1cc(-c2nnc(NC(=O)CS(=O)(=O)c3ccc(Cl)cc3)o2)cc(OC)c1OC", "activation": "3.74%"}, {"smiles": "N#C/C(=C/c1ccc(N2CCOCC2)o1)C(=O)N1CCOCC1", "activation": "67.4% (active)"}, {"smiles": "CCN(CC)c1ccc(NC(=O)C2CCC(CNc3c(N4CCCC4)c(=O)c3=O)CC2)c(C)c1", "note": "(stereo not given)", "activation": "-1.59%"}, {"smiles": "CCCCC(=O)NNC(=S)NC(=O)C(c1ccccc1)c1ccccc1", "activation": "135% (active)"}, {"smiles": "CNc1nc2c(C)cccn2c(=O)c1C=Nc1ccc(OC)cc1", "activation": "-0.9%"}, {"smiles": "COc1cccc2cc(S(=O)(=O)c3ccc(C)cc3)/c(=N/NS(=O)(=O)c3ccc(C)cc3)oc12", "activation": "2.38%"}, {"smiles": "COc1cc(CCC(=O)OCC(=O)Nc2cccc(S(N)(=O)=O)c2)cc(OC)c1OC", "activation": "1.86%"}, {"smiles": "C[n+]1ccc(/C=C/c2c[nH]c3ccccc23)cc1", "activation": "61.1% (active)"}, {"smiles": "COc1cc(CNCc2ccc3c(c2)OCO3)c([N+](=O)[O-])cc1OC", "activation": "-1.29%"}, {"smiles": "CCOc1ccc2nc(/N=C/c3nc(-c4ccccc4)oc3O)sc2c1", "activation": "191% (active)"}, {"smiles": "Cc1cccc(OCC(=O)Nc2ccc(NC(=O)c3ccco3)c(C)c2)c1", "activation": "0.25%"}, {"smiles": "O=C(NCCN1CCOCC1)C1CCN(S(=O)(=O)c2ccccc2)CC1", "activation": "-0.1%"}, {"smiles": "CN(CC(=O)Nc1ccc(C(N)=O)cc1)S(=O)(=O)c1ccc2c(c1)OCCO2", "activation": "3.57%"}, {"smiles": "OCCCNC(c1ccccc1)c1ccc(O)cc1", "note": "(stereo not given)", "activation": "-1.4%"}, {"smiles": "Cc1cccn2c(=O)c3cc(C#N)c(=O)n(CCCN4CCOCC4)c3nc12", "activation": "2.16%"}, {"smiles": "Cn1c(SCC(=O)N2CCCc3ccccc32)nc2ccccc2c1=O", "activation": "3.16%"}, {"smiles": "CC1CCN(c2ccc3c(c2)S(=O)(=O)c2cc(C(=O)O)ccc2C3=O)CC1", "activation": "3.35%"}, {"smiles": "CCN(CC)S(=O)(=O)c1ccc(OC)c(NC(=O)CCc2c(C)noc2C)c1", "activation": "-0.44%"}, {"smiles": "COC(=O)c1cc(C(=O)OCC(=O)Nc2cc(C)on2)cc([N+](=O)[O-])c1", "activation": "-3.69%"}, {"smiles": "N#C/C(=C\\N1CCOCC1)S(=O)(=O)c1ccc(Cl)cc1", "activation": "-0.74%"}, {"smiles": "Cc1cccn2c(=O)c3cc(C(=O)NCCN4CCOCC4)c(=N)n(Cc4cccnc4)c3nc12", "activation": "-0.12%"}, {"smiles": "CC1COc2ccccc2N1S(=O)(=O)c1ccccc1", "note": "(stereo not given)", "activation": "2.38%"}, {"smiles": "CC1(C)Cc2c(sc(NC(=O)C(=O)NCC3CCCO3)c2C(=O)O)CO1", "note": "(stereo not given)", "activation": "1.19%"}, {"smiles": "COc1ccc(Br)cc1CN(C)CC(=O)Nc1cc([N+](=O)[O-])ccc1OC", "activation": "0.1%"}, {"smiles": "CN(Cc1ccccc1Cl)C(=O)C1CCC(=O)N(CCc2cccc(F)c2)C1", "note": "(stereo not given)", "activation": "0.61%"}, {"smiles": "CCCCN1C(=O)C(CC(=O)NCc2cccs2)CC(C(=O)N2CCOCC2)=C1C", "note": "(stereo not given)", "activation": "-1.86%"}, {"smiles": "CC(=O)OCC1(O)CC23CCC4c5ccoc5CCC4(C)C2CCC1C3", "note": "(stereo not given)", "activation": "4.09%"}, {"smiles": "O=C1NC[C@@H](c2ccccc2)OC(=O)[C@H](Cc2ccc(F)cc2)CC/C=C/C[C@H]1CC(=O)N(CCO)Cc1ccccc1", "activation": "54.7% (active)"}, {"smiles": "COc1ccc(C2CC(c3cccs3)Nc3nnnn32)cc1", "note": "(stereo not given)", "activation": "-1.43%"}, {"smiles": "O=[N+]([O-])c1cc(Br)c(O)c(/C=N/Nc2nc3ccccc3s2)c1", "activation": "82.8% (active)"}, {"smiles": "c1ccc(C(=NNc2nc3ccccc3s2)c2ccccn2)cc1", "activation": "5.4%"}, {"smiles": "NC(=O)c1ccc(NC(=O)COC(=O)c2c3c(nc4ccccc24)/C(=C\\c2ccc4c(c2)OCO4)CCC3)cc1", "activation": "255% (active)"}, {"smiles": "Cc1cc(Nc2ccc(C)c(C)c2)n2ncnc2n1", "activation": "-1.97%"}, {"smiles": "O=C1N[C@@H](c2ccccc2)COC(=O)[C@H](Cc2ccc(F)cc2)C/C=C\\C[C@@H]1CC(=O)N(CCO)Cc1ccccc1", "activation": "-2%"}, {"smiles": "Cc1c(NC(=O)C(=O)N/N=C/c2cccs2)c(=O)n(-c2ccccc2)n1C", "activation": "4.78%"}, {"smiles": "COc1ccc(-c2ocnc2C(=O)Nc2ccc3c(c2)CCC3)cc1", "activation": "1.68%"}, {"smiles": "COc1ccc([N+](=O)[O-])cc1NC(=O)CC1SC(=Nc2cccc(C)c2C)N(/N=C(\\C)c2ccc(C)cc2)C1=O", "note": "(stereo not given)", "activation": "-0.05%"}, {"smiles": "CCCN1C2CCCC1CC(NC(=O)NC13CC4CC(CC(C4)C1)C3)C2", "note": "(stereo not given)", "activation": "0.55%"}, {"smiles": "O=C(Nc1ccccc1C(F)(F)F)N1CCCC1c1cccnc1", "note": "(stereo not given)", "activation": "0.09%"}, {"smiles": "O=C(N1CCOCC1)N1CCOCC1", "activation": "-0.16%"}, {"smiles": "CC/C(=N\\O)C(C)(C)/[N+]([O-])=C/c1ccc(Br)cc1", "activation": "0.05%"}, {"smiles": "COc1cc(OC)cc(C(=O)NC(=S)N2CCN(c3ccc(C(F)(F)F)cc3[N+](=O)[O-])CC2)c1", "activation": "2.06%"}, {"smiles": "COc1cc(OC)cc(C(=O)N[C@H](C(=O)OCC(=O)NC(C)c2ccccc2)C(C)C)c1", "note": "(stereo not given in full)", "activation": "102% (active)"}, {"smiles": "COc1cc(N=Cc2c(O)c3ccccc3oc2=O)c(OC)cc1Cl", "activation": "66.4% (active)"}, {"smiles": "COc1cc(C(=O)NNC(=O)CN2C(=O)NC3(CCCC3)C2=O)cc(OC)c1OC", "activation": "0.66%"}, {"smiles": "Nc1c(C(=O)c2cccs2)sc2nsc(SCCN3CCCCC3)c12", "activation": "147% (active)"}, {"smiles": "COc1ccc(-c2c(-c3cc(OC)cc(OC)c3)n(C)c3ccc(-c4ccn[nH]4)cc23)cc1", "activation": "2.7%"}]}]}
